Measured values taken from PubChem BioAssay (Tox21).
Results filed as inconclusive are left out. Entries that show only a call come without a potency. Active and inactive are the calls of the source. Unless noted, calls come from the whole dose curve; as a rule, active = well fitted curve in the direction sought with a large enough effect in the repeat runs; inconclusive = weak or mixed curves; inactive = no such curve, though single readings can be large; an effect the other way counts as inactive or inconclusive.

Columns and labels:
[1] = qHTS assay for small molecules that induce genotoxicity in human embryonic kidney cells expressing luciferase-tagged ATAD5 (AID 651632); note: nearly all actives have a fitted effect of over 15% in size
Method in brief: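 A rise in luciferase signal from ATAD5-tagged HEK293T cells marks genetic stress. Cells were exposed to compounds for 16 hr at 37C, 5% CO2, then luciferase was quantified after a 30 min room-temperature incubation with Amplite.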

[2] = qHTS assay for small molecule agonists of the p53 signaling pathway - cell viability (AID 651633; calls by dose curve; note: nearly all actives have a fitted effect of over 30% in size; note: potency is the fitted concentration of half-maximal effect)
Method in brief: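 p53RE-bla cells, seeded at 4,000 per well and rested 5 h at 37 C/5% CO2, received compounds in DMSO for 16 h at 37 C. CellTiter-Glo was then added, and luminescence was read after 30 min at room temperature to gauge cytotoxicity.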

[3] = qHTS assay for small molecule disruptors of the mitochondrial membrane potential - cell viability (AID 720634; calls by dose curve; note: nearly all actives have a fitted effect of over 20% in size; note: potency is the fitted concentration of half-maximal effect)
Method in brief: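 Cytotoxicity was quantified from ATP content by CellTiter-Glo luminescence in the same wells as the MMP dye read-out. HepG2 (2,000 cells/well) were plated overnight and exposed to compounds for 1 hr at 37 C.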

[4] = qHTS assay for small molecule disruptors of the mitochondrial membrane potential (AID 720635); note: potency is the fitted concentration of half-maximal effect
Method in brief: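 HepG2 cells (2,000/well) attached overnight at 37C, then took compound for 1 hr at 37C, 5% CO2. Mito-MPS dye was added for 30 min; fluorescence was read at 490/535 nm (monomers) and 540/590 nm (aggregates).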

[5] = qHTS assay to test for compound auto fluorescence at 590 nm (red) in HepG2 cells (AID 720674)
Method in brief: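 Rose Bengal sodium served as the red fluorophore standard. HepG2 monolayers (overnight attachment, MEM with 10% FBS) were exposed to test compounds for 1 hr at 37 C and read at Ex 540/Em 590 nm.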

[6] = qHTS assay to test for compound auto fluorescence at 535 nm (green) in HepG2 cells (AID 720675)
[7] = qHTS assay to test for compound auto fluorescence at 460 nm (blue) in HEK293 cells (AID 720678)
Method in brief: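 HEK293, 2,000 cells/well, 10% dialyzed FBS; attach 4-5 hr 37C; pin compound or DMSO; o/n 37C/5% CO2; fluorescence 405/460 nm; triamterene-equivalent units.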

[8] = qHTS assay to test for compound auto fluorescence at 590 nm (red) in HEK293 cells (AID 720679)
Method in brief: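 Intensity at 540nm excitation and 590nm emission is reported as Rose Bengal sodium-equivalent autofluorescence. Measurements followed overnight exposure (37C, 5% CO2) of HEK293 cells, 2,000 per well, to 23 nL compound.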

[9] = qHTS assay for small molecules that induce genotoxicity in human embryonic kidney cells expressing luciferase-tagged ATAD5 - cell viability (AID 651634; calls by dose curve; note: nearly all actives have a fitted effect of over 25% in size; note: potency is the fitted concentration of half-maximal effect)
Method in brief: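 Cytotoxicity counter-readout: after 15.5 hr compound treatment at 37C, live-cell protease activity in ATAD5-luciferase HEK293T cells measured by CellTiter-Fluor fluorescence, 30 min development at 37C.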

Compound | Potency [1] | Potency [2] | Potency [3] | Potency [4] | Potency [5] | Potency [6] | Potency [7] | Potency [8] | Potency [9]
FCOC(C(F)(F)F)C(F)(F)F | inactive | inactive | inactive | inactive | inactive | inactive | inactive | inactive | 
COC(=O)C1=C(C#N)NC(C)=C(C(=O)OC(C)C)C1c1cccc([N+](=O)[O-])c1 (stereo not given) | inactive | inactive | 11.9 µM (active) | 19.7 µM (active) | inactive | inactive | inactive | inactive | 
CC1(C)S[C@@H]2[C@H](NC(=O)C(N)c3ccccc3)C(=O)N2[C@H]1C(=O)OC1OC(=O)c2ccccc21 (stereo not given in full) | inactive | inactive | inactive |  | inactive | inactive | inactive | inactive | 
CCCCC(O)c1ccccc1 (stereo not given) | inactive | 26.6 µM (active) | inactive | inactive | inactive | inactive | inactive | inactive | 
O=C(O)[C@@H](O)[C@H](O)[C@H](O)[C@@H](O)C(=O)O (tested in a mixture with another compound) | inactive | inactive | inactive | inactive | inactive | inactive | inactive | inactive | 
Cn1c(O)c(N=NC(N)=S)c2ccccc21 | inactive | inactive | inactive | 4.95 µM (active) | inactive |  | inactive | inactive | 
CO[C@H]1C=CO[C@@]2(C)Oc3c(C)c(O)c4c(O)c(c(/C=N/N5CCN(C6CCCC6)CC5)c(O)c4c3C2=O)NC(=O)/C(C)=C\C=C[C@H](C)[C@H](O)[C@@H](C)[C@@H](O)[C@@H](C)[C@H](OC(C)=O)[C@@H]1C | inactive | 26.6 µM (active) |  | 1.19 µM (active) | inactive | inactive | inactive | inactive | 21.1 µM (active)
Cc1cc(-c2ccc(N=Nc3c(S(=O)(=O)O)cc4cc(S(=O)(=O)O)cc(N)c4c3O)c(C)c2)ccc1N=Nc1c(S(=O)(=O)O)cc2cc(S(=O)(=O)O)cc(N)c2c1O | inactive | inactive |  |  | inactive | inactive | inactive | inactive | 26.6 µM (active)
C=C1CC[C@H](O)CC1=C/C=C1\CCC[C@]2(C)[C@@H]([C@H](C)CC[C@@H](O)C(C)(C)O)CC[C@@H]12 | inactive | 21.1 µM (active) | inactive | 11.9 µM (active) | inactive | inactive | inactive | inactive | 
CC1=C(C(=O)OCCN(Cc2ccccc2)c2ccccc2)C(c2cccc([N+](=O)[O-])c2)C(P2(=O)OCC(C)(C)CO2)=C(C)N1 (stereo not given) | inactive | inactive | inactive | 26.6 µM (active) | inactive | inactive | inactive | inactive | 
CCCCCCCCCCCCCCCC(=O)OCC(COC(=O)CCCCCCCCCCCCCCC)OC(=O)CCCCCCCCCCCCCCC | inactive | inactive |  | inactive | inactive | inactive | inactive | inactive | inactive
CO/N=C(\C(=O)N[C@@H]1C(=O)N2C(C(=O)O)=CCS[C@H]12)c1csc(N)n1 | inactive | inactive |  | inactive | inactive | inactive | inactive | inactive | inactive
CCN(CC)Cc1cc(Nc2ccnc3cc(Cl)ccc23)ccc1O | inactive | inactive | inactive | inactive | inactive | inactive | inactive | inactive | 
COc1cc(NCCCC(C)N)c2ncccc2c1 (stereo not given) | inactive | inactive | inactive |  | inactive | inactive | inactive | inactive | 
CC(CN1c2ccccc2Sc2ccc(S(=O)(=O)N(C)C)cc21)N(C)C (stereo not given) | inactive | inactive |  |  | inactive | inactive | inactive | inactive | inactive
Clc1cc(Cl)c(OCC#CI)cc1Cl | inactive | 26.6 µM (active) | 9.44 µM (active) | 4.73 µM (active) | inactive | inactive | inactive | inactive | 
CC1(C)C(\C=C/C=C\C=C/C=C2/N(CCCCS(=O)(=O)O)c3ccc4ccccc4c3C2(C)C)=[N+](CCCCS(=O)(=O)[O-])c2ccc3ccccc3c21 | inactive | inactive | inactive |  | inactive | inactive | inactive |  | 
CCCCCCCN(CC)CCCC(O)c1ccc(NS(C)(=O)=O)cc1 (stereo not given) | inactive | inactive |  |  | inactive | inactive | inactive | inactive | inactive
CCCCC(F)(F)[C@@]1(O)CC[C@H]2[C@@H](CC(=O)[C@@H]2CCCCCCC(=O)O)O1 | inactive | inactive | inactive |  | inactive | inactive | inactive | inactive | 
CC1C(=O)CC2C3(C)CCC2(C(C)C(=O)O)C(=O)C13 (stereo not given) | inactive | inactive | inactive |  | inactive | inactive | inactive | inactive | 
CN1CCCC(CN2c3ccccc3Sc3ccccc32)C1 (stereo not given) | inactive | inactive | inactive |  | inactive | inactive | inactive | inactive | 
C[N+]1(C)[C@@H]2CC(OC(=O)C(O)(c3cccs3)c3cccs3)C[C@H]1[C@@H]1O[C@@H]12 (stereo not given in full) | inactive | inactive | inactive | inactive | inactive | inactive | inactive | inactive | 
